Here are results for 8 molecules from PubChem BioAssay.

Assay [1] is described as follows: compound effects on lung adenocarcinoma cell viability – A549, calcein-AM fluorescence, 48 h, basal, profiling panel (AID 1162). Note: test concentration not given here. The settings on record: higher = more signal.
Assay [2] can be described thus: compound effects on differentiated 3T3-L1 adipocyte viability – cell-based, 3T3-L1 adipocytes, calcein-AM fluorescence, 48 h, basal, profiling panel (AID 1163). Note: test concentration not given here. Conditions: 3T3-L1 adipocytes viability, higher = more signal.
Assay [3] can be described thus: compound effects on hepatocellular carcinoma cell viability – HepG2, calcein-AM fluorescence, 48 h, basal, profiling panel (AID 1164). Note: test concentration not given here. The settings on record: higher = more signal.
Assay [4] in a line: compound effects on multiple myeloma cell viability – MM1S, calcein-AM fluorescence, 48 h, basal, profiling panel (AID 1165).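 Note: viability of MM1S multiple myeloma cells under basal unstimulated conditions; test concentration not given here.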 The settings on record: higher = more signal.
Assay [5] in a line: calcein-AM signal in unstimulated myeloma cells – cell-based, calcein-AM fluorescence, 48 h, PK04 Diversity Set, profiling panel (AID 1166).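 Note: cells grown under basal conditions without added stimulus; test concentration not given here.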 The settings on record: RPMI8226 myeloma viability, higher = more signal.
Assay [6] can be described thus: JC-1 mitochondrial signal, unstimulated HepG2 cells – cell-based, JC-1 fluorescence, 24 h, 100 nL compound, profiling panel (AID 1167). Note: test concentration not given here. Conditions: HepG2 mitochondrial potential, higher = more signal.
Assay [7] in a line: JC-1 mitochondrial signal, unstimulated adipocytes – cell-based, JC-1 fluorescence, 3T3-L1 adipocytes, 24 h, 100 nL compound, profiling panel (AID 1168). Note: test concentration not given here. Conditions: JC-1 mitochondrial fluorescence, higher = more signal, called active from +8 up or from −8 down.
Assay [8] is described as follows: JC-1 mitochondrial signal, unstimulated myeloma cells – cell-based, JC-1 fluorescence, RPMI8226, 24 h, 100 nL compound, profiling panel (AID 1169). Note: test concentration not given here. Conditions: JC-1 mitochondrial potential fluorescence, higher = more signal.
Assay [9] in a line: JC-1 mitochondrial signal, unstimulated MM1S myeloma – cell-based, JC-1 fluorescence, 24 h, 100 nL compound, profiling panel (AID 1170). Note: test concentration not given here. Conditions: MM1S mitochondrial potential, higher = more signal.
Assay [10] in a line: resazurin metabolic signal in A549 cells – cell-based, resazurin fluorescence, 24 h, PK04 Diversity Set, profiling panel (AID 1171). Note: test concentration not given here. Conditions: A549 viability, higher = more signal, called active from +8 up or from −8 down. On the technique in general: The colour change of resazurin is a common sign of viable cells or microbes.
Assay [11] can be described thus: resazurin metabolic signal in HepG2 cells – cell-based, resazurin fluorescence, 24 h, PK04 Diversity Set, profiling panel (AID 1172). Note: test concentration not given here. Conditions: HepG2 viability, higher = more signal.
Assay [12] can be described thus: budding yeast growth changes without added modifier – OD600, strain BY4716, 24 h, basal condition, primary screen (AID 1173). The settings on record: S. cerevisiae BY4716 growth, OD600, 24 h; higher = more signal, called active from +8 up or from −8 down.
Assay [13] in a line: viability profiling in MM1S myeloma cells – cell-based, resazurin fluorescence, basal, 24 h, PK04 Diversity Set, profiling panel (AID 1174). Note: test concentration not given here. Conditions: higher = more signal, called active from +8 up or from −8 down.
In assay [14] the target is Dihydroorotate dehydrogenase (quinone), mitochondrial (Plasmodium falciparum (isolate 3D7)) (UniProt Q08210). Description: inhibition of P. falciparum DHODH – biochemical, C-terminal His tag, absorbance 600 nm, primary screen (AID 1175).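 Note: recombinant parasite enzyme with a five histidine tag at its C terminus; test concentration not given here.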 Conditions: PfDHODH enzyme, DCIP absorbance 600 nm; higher = more signal, called active from +8 up or from −8 down.
Assay [15] can be described thus: inhibition of PAO1 biofilm formation – strain PAO1, LB-PBS medium, absorbance 600 nm, primary screen (AID 1176). Note: test concentration not given here. The settings on record: P. aeruginosa PAO1 growth/biofilm, A600, 12 h; higher = more signal.
Assay [16] is described as follows: growth modulation of vineyard yeast isolate – strain RM11-1a, OD600, basal, 24 h, primary screen (AID 1177).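 Note: cultures grown under basal conditions with no added stressor; test concentration not given here.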 The settings on record: S. cerevisiae RM11-1a growth, OD600, 24 h; higher = more signal, called active from +8 up or from −8 down.
Assay [17] in a line: growth of efflux-deficient E. coli DRC39 – strain DRC39, OD650, 24 h, E. coli filamentation inducers, primary screen (AID 1178).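 Note: growth measured as culture turbidity by optical density at 650 nm; test concentration not given here.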 Conditions: E. coli DRC39 acrAB, higher = more signal, called active from +8 up or from −8 down.
Assay [18] can be described thus: growth of efflux-deficient E. coli DRC39 – strain DRC39, OD650, 48 h, E. coli filamentation inducers, primary screen (AID 1179).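 Note: screen aims at cell division blockers that make cells filament.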 Conditions: E. coli DRC39 delta-acrAB growth, higher = more signal, called active from +8 up or from −8 down.
Assay [19] is described as follows: viability profiling in RPMI8226 myeloma cells – cell-based, resazurin fluorescence, basal, 24 h, PK04 Diversity Set, profiling panel (AID 1180).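 Note: RPMI8826 multiple myeloma cell line at 5000 cells per well; test concentration not given here.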 Conditions: higher = more signal.
The target of assay [20] is E3 ubiquitin-protein ligase XIAP (Homo sapiens) (UniProt P98170). Description: small molecules binding XIAP protein – biophysical, small-molecule microarray, fluorescence 635 nm, primary screen (AID 1181).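 Note: score merges 667 nm emission and signal to noise over triplicate slides.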 The settings on record: higher = more signal.

The source made the active and inactive calls. Unless noted, the rule behind the calls is not given here.

Chain of Dihydroorotate dehydrogenase (quinone), mitochondrial (Plasmodium falciparum (isolate 3D7)) (Q08210 whole entry, looked up): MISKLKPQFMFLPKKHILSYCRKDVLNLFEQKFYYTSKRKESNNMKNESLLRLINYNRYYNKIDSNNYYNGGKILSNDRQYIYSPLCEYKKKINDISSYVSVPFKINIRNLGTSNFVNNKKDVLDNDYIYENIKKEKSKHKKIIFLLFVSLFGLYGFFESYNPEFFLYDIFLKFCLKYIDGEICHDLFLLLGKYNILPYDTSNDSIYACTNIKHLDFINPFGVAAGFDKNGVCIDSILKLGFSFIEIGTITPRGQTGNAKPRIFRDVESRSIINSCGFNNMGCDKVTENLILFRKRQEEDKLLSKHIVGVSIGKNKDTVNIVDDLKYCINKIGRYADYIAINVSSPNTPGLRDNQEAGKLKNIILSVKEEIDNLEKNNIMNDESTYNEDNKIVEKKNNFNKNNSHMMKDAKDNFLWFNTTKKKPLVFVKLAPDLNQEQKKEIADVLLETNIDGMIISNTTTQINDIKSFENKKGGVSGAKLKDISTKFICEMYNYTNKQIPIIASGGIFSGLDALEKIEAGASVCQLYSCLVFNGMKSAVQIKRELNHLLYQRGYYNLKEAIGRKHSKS
Chain of E3 ubiquitin-protein ligase XIAP (Homo sapiens) (P98170 whole entry, looked up): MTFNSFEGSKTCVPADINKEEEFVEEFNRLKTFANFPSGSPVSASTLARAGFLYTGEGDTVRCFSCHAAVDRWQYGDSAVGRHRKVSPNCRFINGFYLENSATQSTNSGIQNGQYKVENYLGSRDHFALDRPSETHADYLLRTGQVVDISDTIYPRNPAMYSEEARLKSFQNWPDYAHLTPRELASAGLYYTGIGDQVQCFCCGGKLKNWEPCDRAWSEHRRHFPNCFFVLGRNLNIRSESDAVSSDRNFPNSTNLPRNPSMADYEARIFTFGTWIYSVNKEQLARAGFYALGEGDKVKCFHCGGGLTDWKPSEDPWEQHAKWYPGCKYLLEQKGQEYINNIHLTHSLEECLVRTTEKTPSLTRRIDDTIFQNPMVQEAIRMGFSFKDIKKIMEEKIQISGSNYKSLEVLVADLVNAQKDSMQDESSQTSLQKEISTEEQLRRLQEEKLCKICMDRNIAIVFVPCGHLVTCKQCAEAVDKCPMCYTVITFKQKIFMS

`COCCOC(=O)N1C(=O)[C@@]2(c3cc(C#CC4=CCCCC4)ccc31)[C@H](C(=O)N1CCc3cc(OC)c(OC)cc3C1)[C@H]1C(=O)O[C@H](c3ccccc3)[C@H](c3ccccc3)N1[C@@H]2c1ccccc1OCCO`: the z-score in [1] was 0.145; in assay [2], 0.299; in [3], 0.274; in [4] it was -1.37; in [5], -1.06; in [6], 0.0701. Further, the z-score in [7] was 2.17 (inactive); in [8], -0.701; in assay [9], -0.72; in [10] it was 0.267 (inactive); in assay [11] it was -0.437; in assay [12], 1.11 (inactive). In addition, the z-score in assay [13] was 0.224 (inactive); in assay [15], 2.41 (inactive); in assay [16], 1.78 (inactive); in [17], -0.649 (inactive); in assay [18], 0.418 (inactive); in assay [19] it was -0.135. Further, the composite z-score in assay [14] is -0.0424 (inactive); in assay [20], 0.0039.

For the molecule `Cc1ccc(S[C@]2(C(=O)NCCN3CCOCC3)CC(=O)N(Cc3cc(C(F)(F)F)cc(C(F)(F)F)c3)[C@@H]2c2ccc(CO)cc2I)cc1`, the z-score in assay [1] was 0.356; in assay [2], 0.712; in assay [3], -0.554; in assay [4], -2.1; in assay [5], -1.92; in assay [6], -0.168. The z-score was -0.227 (inactive) in assay [7]; -0.2 in assay [8]; -1.57 in [9]; 0.36 (inactive) in assay [10]; 1.21 in [11]; -5.83 (inactive) in assay [12]. The z-score in assay [13] is -2.06 (inactive); in [15] it was -0.407 (inactive); in assay [16], -2.09 (inactive); in [17], 0.106 (inactive); in assay [18], 1.09 (inactive); in assay [19], -2.33. Besides, the values for the composite z-score in assay [14] and in assay [20] were -0.483 (inactive) and -0.419, respectively.

Regarding `CCOC(=O)C[C@H]1[C@H](OC(=O)c2ccc(-c3ccccc3)cc2)[C@@H](NC(=O)c2ccc(-c3ccccc3)cc2)c2cc(OCCCO)ccc2N1C(=O)Cc1ccc(OC)cc1`, the z-score in assay [1] is -0.457; in assay [2], 0.485; in assay [3] it was -0.0494; in assay [4] it was -0.781; in [5] it was 0.0196; in assay [6], 1.15. The z-score is 0.458 (inactive) in assay [7]; -0.00497 in [8]; 0.413 in assay [9]; 0.0992 (inactive) in assay [10]; -0.0995 in [11]; 0.353 (inactive) in assay [12]. The z-score is -0.26 (inactive) in [13]; 0.432 (inactive) in [15]; 0.0873 (inactive) in assay [16]; 0.39 (inactive) in assay [17]; 0.372 (inactive) in assay [18]; -0.361 in assay [19]. The composite z-score in assay [14] is -0.432 (inactive); in assay [20] it was -0.123.

Regarding `C[C@]1(C(=O)NCc2ccccc2)c2ccccc2C(=O)N(Cc2cc(F)cc(C(F)(F)F)c2)[C@H]1c1ccc(CO)cc1`, the z-score was 0.179 in [1]; -0.628 in assay [2]; 1.11 in [3]; 0.304 in assay [4]; 0.411 in assay [5]; 2.16 in assay [6]. Moreover, the z-score in assay [7] was 0.41 (inactive); in assay [8], 0.714; in [9], -0.765; in [10] it was -0.375 (inactive); in assay [11], -0.555; in assay [12], -0.276 (inactive). Further, the z-score in assay [13] is -0.179 (inactive); in assay [15] it was 0.155 (inactive); in assay [16] it was 0.179 (inactive); in assay [17] it was 1.2 (inactive); in [18] it was 1.6 (inactive); in assay [19] it was 0.0748. The values for the composite z-score in [14] and in assay [20] were 0.225 (inactive) and 0.0256, respectively.

Regarding `C=CCC(OC(C)=O)[C@@H]1[C@@H](N(Cc2cccc3ccccc23)C(=O)c2cccc3ccccc23)c2cc(OCCCO)ccc2N1C(=O)c1ccc2ccccc2n1` (stereo not given in full), the z-score is -0.7 in assay [1]; 0.161 in assay [2]; -0.571 in [3]; -0.399 in assay [4]; -0.128 in assay [5]; 0.978 in assay [6]. In addition, the z-score in assay [7] is -1.2 (inactive); in [8] it was -0.133; in assay [9] it was 0.248; in assay [10], 0.0076 (inactive); in [11], -0.0111; in [12], -0.337 (inactive). Moreover, the z-score in assay [13] was -0.388 (inactive); in assay [15] it was -0.334 (inactive); in assay [16], -0.929 (inactive); in assay [17], 0.854 (inactive); in [18], 0.424 (inactive); in assay [19], -0.0685. The composite z-score in assay [14] was -0.747 (inactive); in assay [20] it was -0.124.

As to `CCCN1C(=O)[C@]2(COC(c3ccc(OCCCO)cc3)=N2)Cc2ccccc21`, the z-score is -0.78 in [1]; 0.585 in [2]; 0.302 in assay [3]; -1.6 in assay [4]; -0.688 in assay [5]; -0.0681 in assay [6]. Besides, the z-score was -0.919 (inactive) in [7]; 0.391 in assay [8]; 0.148 in assay [9]; 0.212 (inactive) in assay [10]; 0.0036 in assay [11]; -1.69 (inactive) in [12]. Moreover, the z-score was -0.543 (inactive) in assay [13]; -0.152 (inactive) in assay [15]; 0.235 (inactive) in assay [16]; -0.011 (inactive) in assay [17]; -0.0774 (inactive) in assay [18]; -0.454 in assay [19]. The composite z-score in assay [14] was -0.238 (inactive); in assay [20], -0.195.

Take `C=CCNC(=O)[C@@H]1[C@H]2C(=O)O[C@H](c3ccccc3)[C@H](c3ccccc3)N2[C@H](c2ccccc2OCCO)[C@@]12C(=O)Nc1ccc(C#CC3=CCCCC3)cc12`: the z-score was -1.77 in assay [1]; 1.98 in [2]; -2.85 in assay [3]; -3.09 in assay [4]; -3.42 in assay [5]; -1.79 in assay [6]. The z-score in [7] is 2.32 (inactive); in [8] it was -0.853; in assay [9] it was -1.17; in assay [10] it was -1.49 (inactive); in assay [11], -1.55; in [12], 0.556 (inactive). Further, the z-score was -2.61 (inactive) in [13]; 1.55 (inactive) in assay [15]; 1.78 (inactive) in assay [16]; -0.125 (inactive) in [17]; -0.353 (inactive) in assay [18]; -5 in assay [19]. For the same molecule, the composite z-score in assay [14] is 0.496 (inactive); in assay [20] it was 0.0593.

On to `Cc1ccccc1C(O)C1C=CC2C(=O)N(C)C(=O)C2N1Nc1ccccc1` (stereo not given), for which the z-score in [1] was 0.262; in [2] it was -1.23; in assay [3], -0.284; in assay [4], -0.143; in [5] it was -0.272; in [6] it was -1.96. Further, the z-score was -1.19 (inactive) in assay [7]; -0.317 in assay [8]; -0.00815 in assay [9]; -0.621 (inactive) in assay [10]; -1.19 in [11]; -0.532 (inactive) in assay [12]. For the same molecule, the z-score in assay [13] was -1.32 (inactive); in [15], 1.07 (inactive); in assay [16], -0.547 (inactive); in assay [17] it was -0.688 (inactive); in assay [18], -0.611 (inactive); in assay [19] it was -1.61. For the same molecule, the values for the composite z-score in assay [14] and in assay [20] were -0.513 (inactive) and 0.179, respectively.
